Our source for the INHIBITION values is ChEMBL document CHEMBL4513216, “Probing the Open Global Health Chemical Diversity Library for Multistage-Active Starting Points for Next-Generation Antimalarials” (ACS Infect Dis, 2020).

Hit rate of the full screen: of about 69,000 compounds, about 8,600 (12%) showed an effect of 50% or more. For the sample, strong results were picked, then their nearest neighbours and some compounds at random.

This assay deals with Plasmodium berghei. The experiment in a line: Screen against P. berghei liver stage (PbLuc), transformed with Luciferase, at 10uM. To be noted: tested at 10 uM. The assay is classed as functional, HepG2.
Take `CC(Cn1cccn1)NC(=O)NCCc1ccsc1` (centres undefined): the INHIBITION turned out to be 21.5%.
For `O=C1NC(c2ccccc2)=N[C@@]12CC[C@@H]1CN(CC3CCOCC3)C[C@@H]12` the value was 2.74%; for `CC(C)(O)CCc1ccc(C(=O)N2CCN(CC3CCCC3)CC2)cc1`, 26.6%.
For `O=C(NCCC(=O)N1CCCCCCC1)c1ccoc1` the value was -18%.
For the compound `Cc1csc2c(C3CCCN(C(=O)CCCn4cncn4)C3)nc(C)n12` (centres undefined), the INHIBITION was determined as -1.16%.
Regarding `CCCS(=O)(=O)N1CCCC(c2nc(-c3ccccc3)c[nH]2)C1` (centres undefined), the INHIBITION worked out at 44.4%.
For `Cc1cnc(N2CCC3(CC2)CN(Cc2cccs2)CCO3)nc1` the value was 58.3%; for `COc1ccc(C(=O)C2CCCN(Cc3ccccc3O)C2)c(OC)c1` (centres undefined), -20.5%; for `CCOC(=O)[C@]12CCCN(Cc3nccs3)C[C@H]1CN(CCOC)C2`, -14.4%.
For `C=C/C=c1\c(=C/C)oc2c(NCc3ccccc3)nc(C)nc12` the value was 68%; for `CCn1ncc(CN2CCc3c(nc(-c4cccnc4)[nH]c3=O)C2)c1C`, 23.3%; for `CC(Cn1cccn1)NC(=O)Nc1nncs1` (centres undefined), -39.7%.
`N#CC1(c2ccccc2)CCN(C(=O)CN2C(=O)CCNC2=O)CC1`: the INHIBITION was 30.1%.
For `COc1cccc(OC)c1OCCn1c(C)c(C)oc1=O` the value was 22.5%; for `CCOc1nnc(CN(C)C2CCCN(c3ccc(C)nn3)C2)s1` (centres undefined), 46.7%.
For `OCCCN1CCCC1c1nc(Cc2ccc(F)cc2)no1` (centres undefined) the value was 14.9%.
Consider `CC(=O)N(C)Cc1cncc(C2CCCN2C2CCOCC2)n1` (centres undefined), for which the INHIBITION turned out to be 15.925%.
For `Cc1ccccc1C(C(=O)NCCSC(F)(F)F)N(C)C` (centres undefined) the value was -33.8%; for `CCN(CC)c1nc2sc(C(=O)N3CCNC(=O)C3)cc2s1`, -81.7%.
On to `Cc1nc(O)cc(C2(C)CCCNC2)n1` (centres undefined), for which the INHIBITION turned out to be 1.4%.
For `CC[C@H](C)[C@H](NC(=O)c1ccc(-n2cnnn2)cc1)C(=O)OC` the value was 61.2%; for `COc1ccc(C)cc1-c1csc(N)c1C#N`, 1.86%.
For `COCCN1CCCC12CCN(C(=O)CC1CCCC1)CC2` the value was 32.4%; for `CC1CCCCN1C(=O)CCn1cnc2sccc2c1=O` (centres undefined), 42.7%.
Take `Cc1cnn(CC2CCCCN2c2nn3cc(C)nc3s2)c1` (centres undefined): the INHIBITION is -23.9%.
Regarding `CO[C@@H]1CC[C@H]2[C@H]1OCCN2Cc1ccc(F)c(F)c1`, the INHIBITION is reported as -8.28%.
Consider `CCC(CNC(=O)Nc1cnn(CC)c1)N1CCCC1` (centres undefined), for which the INHIBITION was 39.5%.
For `CN(Cc1cccnc1)[C@@H]1CN(Cc2ccccn2)[C@@H]2CCCO[C@H]12` the value was 30.3%; for `CC(C)NC(=O)N1C[C@H](OCc2cccnc2)[C@H]2COC[C@H]21`, -18.2%; for `NC(CC1CCCC1)c1ccccc1` (centres undefined), 62.2%.
Regarding `CCOC(=O)[C@]12CCCN(Cc3nccs3)C[C@H]1CN(C(C)=O)C2`, the INHIBITION is given as -1.64%.
For `Cc1nc(CN2CCOC(Cn3cccn3)C2)no1` (centres undefined) the value was 4.71%; for `CN(CC(N)=O)C(=O)C1Cc2cc(Cl)ccc2O1` (centres undefined), -5.64%.
For `COc1cccc(C(C)Nc2ncnc3c2NC(=O)CN3)c1` (centres undefined) the value was 45.8%.
For `O=C1CCC(C(=O)Nc2cnn(-c3ccccc3Cl)c2)N1` (centres undefined) the value was 19.7%; for `Cc1ncc(CNC2CC(=O)N(CCc3cccc(Cl)c3)C2)n1C` (centres undefined), 60.5%.
As for `CNC(=O)c1nc2c(s1)CCN(C(=O)c1ccccc1)CC2`, the INHIBITION is reported as 1.9%.
For `Cc1ncccc1NC(=O)c1nc2c(n1C)CCN(C(=O)C1CC1)C2` the value was 66.6%.
For `COCCN1CCCC12CCN(Cc1cncn1C)CC2` the value was 49.1%.
As for `O=C(NCCNS(=O)(=O)c1cccc(Cl)c1)C1CCCO1` (centres undefined), the INHIBITION worked out at 38.9%.
Regarding `COc1ccc(CNC2CCCc3nc(N(C)C)ncc32)c(OC)c1` (centres undefined), the INHIBITION was 16.7%.
For `Cn1cc(CC(=O)N2CCCC(n3cncn3)C2)cn1` (centres undefined) the value was 17.4%; for `O=S1(=O)NC2(CCCN(Cc3ccc(Cl)cc3)C2)COc2ccccc21` (centres undefined), 27.5%.
For `CCc1c(C)nn(CCN2CC3(CCOC3)CCC2=O)c1C` (centres undefined) the value was 44.3%; for `CNC(=O)c1[nH]nc2c1CN(c1cc(C3CCCNC3)nc(C)n1)CC2` (centres undefined), 55.4%; for `CCc1nc(C2CCCN2C(=O)CCc2nc(C3CC3)no2)no1` (centres undefined), -9.19%.
For `Cc1nc(C2CCCNC2)cc(N2CCc3nc(N)sc3C2)n1` (centres undefined) the value was 53.6%.
Take `COCCN(Cc1noc(-c2ccc(OC)cc2)n1)C1CC1`: the INHIBITION came out at 15.5%.
For `Cn1cc(N2CCN(c3ccc(C#N)c(Cl)c3)CC2=O)cn1` the value was -11.6%; for `Cc1csc2c(C3CCCN(C(=O)CCn4ccnc4)C3)nc(C)n12` (centres undefined), 57.3%; for `CCN1CCCC(O)(CN(C)Cc2c(C)nn(C)c2C)C1` (centres undefined), 42.4%.
In the case of `CNC(=O)c1cc(NC(=O)NC2CC2)ccc1F`, the INHIBITION was found to be -0.514%.
For `CNc1nc(C(=O)N2C[C@@H]3CCN(C)[C@@H]3C2)cs1`, the INHIBITION is on record as 55%.
Take `CN(C)C(=O)c1cnn2c1OCCC2`: the INHIBITION amounted to 60.6%.
